Results filed as inconclusive are left out. Active and inactive are the calls of the source.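 The calls were made as follows, unless noted: active = normalized viability below 100% at a tested concentration; inactive = the rest.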
Legend:
[1] = growth inhibition of DIPG glioma cells, dose response, cell-based, SU-DIPG-XVII, MIPE5.0, CellTiter-Glo, qHTS (AID 1347060; cut-off not given, nearly all actives have AC50 up to about 26 µM;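 as to AC50: cells exposed to compound for 48 hours before viability readout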); conditions: SU-DIPG-XVII viability, CellTiter-Glo ATP luminescence
[2] = growth inhibition of DIPG glioma cells, dose response, cell-based, SU-DIPG-XIII, MIPE4.0, CellTiter-Glo, qHTS (AID 1347061; cut-off not given, nearly all actives have AC50 up to about 37 µM;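 also: cells exposed to compound for 48 hours before readout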); conditions: SU-DIPG-XIII viability, CellTiter-Glo ATP luminescence
[3] = growth inhibition of DIPG glioma cells, dose response, cell-based, JHH-DIPG-1, MIPE4.0, CellTiter-Glo, qHTS (AID 1347062; cut-off not given, nearly all actives have AC50 up to about 27 µM;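 as to AC50: cells exposed to compound for two days before readout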); conditions: JHH-DIPG-1 viability, CellTiter-Glo ATP luminescence
[4] = growth inhibition of DIPG glioma cells, dose response, cell-based, SU-DIPG-IV, MIPE4.0, CellTiter-Glo, qHTS (AID 1347063; cut-off not given, nearly all actives have AC50 up to about 30 µM;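 also: compound exposure lasted 48 hours before the viability readout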); conditions: SU-DIPG-IV viability, CellTiter-Glo ATP luminescence
[5] = growth inhibition of DIPG glioma cells, dose response, cell-based, SU-DIPG-XIII, MIPE5.0, CellTiter-Glo, qHTS (AID 1347064; cut-off not given, nearly all actives have AC50 up to about 23 µM;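 as to AC50: cells exposed to compound for 48 hours before the viability read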); conditions: SU-DIPG-XIII viability, CellTiter-Glo ATP luminescence
[6] = viability loss in pontine glioma line – cell-based, SU-DIPG-XXV, MIPE5.0, CellTiter-Glo, qHTS, dose response (AID 1347065; cut-off not given, nearly all actives have AC50 up to about 26 µM;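 also: cells exposed to compound for 48 hours before ATP readout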); conditions: CellTiter-Glo ATP luminescence
[7] = JHH-DIPG-1 glioma cell viability, MIPE5.0 library, CellTiter-Glo luminescence, qHTS (AID 1347067; cut-off not given, nearly all actives have AC50 up to about 26 µM;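 also: cells exposed to compound for 48 hours before readout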); conditions: JHH-DIPG-1 glioma viability, CellTiter-Glo ATP luminescence
[8] = SU-DIPG-XXV glioma cell viability, MIPE5.0 library, qHTS (AID 1347068; cut-off not given, nearly all actives have IC50 up to about 30 µM;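 also: cells exposed to compound for 48 hours before viability readout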)
[9] = SU-DIPG-VI glioma cell viability, MIPE4.0 library, CellTiter-Glo luminescence, qHTS (AID 1347066; cut-off not given, nearly all actives have AC50 up to about 30 µM;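 also: cells exposed to compound for 48 hours before readout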); conditions: CellTiter-Glo ATP luminescence
[10] = sensitizers of A549 cells to miR-34 induction, primary screen, imaging, A549 dox-inducible miR-34, nuclei and caspase counts (AID 1347080;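 active = compounds whose cell count with miR-34 switched on is under 0.7 times the count with it off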); conditions: A549 miR-34 inducible, Hoechst nuclei count, 48 h
[11] = modifiers of HSF1 nuclear foci, imaging, Selleck Cancer Library (AID 1347162; in the data active = plate-normalised HSF1 focus index below about 0.46); conditions: human cells, at 10 µM; SSMD: measured here: HSF1 foci SSMD mean; cell count: measured here: cell number; plate-normalised HSF1 focus index: stronger effect = lower value
[12] = survival rescue of mitochondrial mutant cells in low glucose, primary screen, MELAS cybrids, Rieske KO mouse fibroblasts, CellTiter-Glo (AID 1508586;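 active = mean z-score across replicates of 1.96 or higher in either the MELAS or the Rieske mutant cell line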;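 also: z relative to plate mean and SD of compound and empty wells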)
[13] = ovarian cancer cell viability with rucaparib, profiling panel, oncology-focused library, rucaparib conditional (AID 1508598); conditions: patient-derived ovarian cancer cells, CellTiter-Glo viability, 144 h, stronger effect = lower value
[14] = stronger effect = lower value, cell number ratio, induced over uninduced
[15] = measured here: relative caspase fold change +Dox/-Dox
[16] = measured here: total cells with miR-34 induction, stronger effect = lower value
[17] = measured here: total cells without miR-34 induction
[18] = MELAS cybrid survival, CellTiter-Glo 48 h, stronger effect = higher value
[19] = Rieske KO mouse fibroblast survival, CellTiter-Glo 72 h

NC(=O)Nc1cc(-c2ccc(CN3CCOCC3)cc2)sc1C(N)=O
active: AC50 [1] 1320 nM | AC50 [2] 18700 nM | AC50 [3] 20900 nM | AC50 [4] 16600 nM | AC50 [5] 13200 nM | AC50 [6] 934 nM | AC50 [7] 5250 nM | IC50 [8] 2950 nM

CC(=O)Nc1cccc(-n2c(=O)n(C3CC3)c(=O)c3c(Nc4ccc(I)cc4F)n(C)c(=O)c(C)c32)c1
3.07: SSMD [11]
4330: cell count [10, 16]
active: AC50 [1] 83.3 nM | AC50 [2] 235 nM | AC50 [3] 209 nM | AC50 [4] 3320 nM | AC50 [5] 83.3 nM | AC50 [6] 105 nM | AC50 [7] 41.7 nM | viability ([13]; at 0.00122 µM, OCI-P5x cells, with rucaparib 20 µM, 100% = cells with rucaparib alone) 89.6% | viability ([13]; at 0.00122 µM, OCI-P5x cells, without rucaparib) 89.5% | viability ([13]; at 0.00488 µM, OCI-P5x cells, with rucaparib 20 µM, 100% = cells with rucaparib alone) 75% | viability ([13]; at 0.00488 µM, OCI-P5x cells, without rucaparib) 74.2% | viability ([13]; at 0.0195 µM, OCI-P5x cells, with rucaparib 20 µM, 100% = cells with rucaparib alone) 72.4% | viability ([13]; at 0.0195 µM, OCI-P5x cells, without rucaparib) 76.7% | viability ([13]; at 0.0781 µM, OCI-C5x cells, with rucaparib 10 µM, 100% = cells with rucaparib alone) 88% | viability ([13]; at 0.0781 µM, OCI-C5x cells, without rucaparib) 88.8% | viability ([13]; at 0.0781 µM, OCI-P5x cells, with rucaparib 20 µM, 100% = cells with rucaparib alone) 51.6% | viability ([13]; at 0.0781 µM, OCI-P5x cells, without rucaparib) 55% | viability ([13]; at 0.313 µM, OCI-C5x cells, with rucaparib 10 µM, 100% = cells with rucaparib alone) 73.7% | viability ([13]; at 0.313 µM, OCI-C5x cells, without rucaparib) 82.7% | viability ([13]; at 0.313 µM, OCI-P5x cells, with rucaparib 20 µM, 100% = cells with rucaparib alone) 44.7% | viability ([13]; at 0.313 µM, OCI-P5x cells, without rucaparib) 53.7% | viability ([13]; at 1.25 µM, OCI-C5x cells, with rucaparib 10 µM, 100% = cells with rucaparib alone) 45.5% | viability ([13]; at 1.25 µM, OCI-C5x cells, without rucaparib) 78.2% | viability ([13]; at 1.25 µM, OCI-P5x cells, with rucaparib 20 µM, 100% = cells with rucaparib alone) 36.4% | viability ([13]; at 1.25 µM, OCI-P5x cells, without rucaparib) 37.4% | viability ([13]; at 5 µM, OCI-C5x cells, with rucaparib 10 µM, 100% = cells with rucaparib alone) 41.3% | viability ([13]; at 5 µM, OCI-C5x cells, without rucaparib) 52.7% | viability ([13]; at 5 µM, OCI-P5x cells, with rucaparib 20 µM, 100% = cells with rucaparib alone) 30.4% | viability ([13]; at 5 µM, OCI-P5x cells, without rucaparib) 34.2%
inactive: outcome [9] | fold change [10, 14] 1.15 | plate-normalised HSF1 focus index [11] 1.16 | z-score [12, 18] -0.421 | viability ([13]; at 0.000305 µM, OCI-C5x cells, with rucaparib 10 µM, 100% = cells with rucaparib alone) 123% | viability ([13]; at 0.000305 µM, OCI-C5x cells, without rucaparib) 120% | viability ([13]; at 0.000305 µM, OCI-P5x cells, with rucaparib 20 µM, 100% = cells with rucaparib alone) 109% | viability ([13]; at 0.000305 µM, OCI-P5x cells, without rucaparib) 102% | viability ([13]; at 0.00122 µM, OCI-C5x cells, with rucaparib 10 µM, 100% = cells with rucaparib alone) 102% | viability ([13]; at 0.00122 µM, OCI-C5x cells, without rucaparib) 122% | viability ([13]; at 0.00488 µM, OCI-C5x cells, with rucaparib 10 µM, 100% = cells with rucaparib alone) 105% | viability ([13]; at 0.00488 µM, OCI-C5x cells, without rucaparib) 113% | viability ([13]; at 0.0195 µM, OCI-C5x cells, with rucaparib 10 µM, 100% = cells with rucaparib alone) 111% | viability ([13]; at 0.0195 µM, OCI-C5x cells, without rucaparib) 109%
3760: cell count [10, 17]
-0.112: z-score [12, 19]
0.672: fold change [10, 15]
6560: cell count [11]

Cc1ccc(-c2ncn(-c3ccc(Nc4nccc(-c5cccc(N6CCOCC6)c5)n4)cc3)n2)cn1
active: AC50 [1] 2350 nM | AC50 [2] 83.3 nM | AC50 [3] 93.5 nM | AC50 [4] 118 nM | AC50 [5] 2630 nM | AC50 [6] 2950 nM | AC50 [7] 2630 nM | IC50 [8] 16600 nM

COc1ccc(-n2nc(C(N)=O)c3c2C(=O)N(c2ccc(N4CCCCC4=O)cc2)CC3)cc1
8080: cell count [10, 16]
8900: cell count [10, 17]
inactive: outcome [1] | outcome [2] | outcome [3] | outcome [4] | outcome [5] | outcome [6] | outcome [9] | outcome [7] | fold change [10, 14] 0.908 | z-score [12, 18] -0.515
0.921: fold change [10, 15]
-0.309: z-score [12, 19]

Source: PubChem BioAssay
